HT1080 IDH1KD tx = qHTS for induction of synthetic lethality in tumor cells producing 2HG: qHTS for the HT-1080-IDH1KD cell line | HT-1080 IDH1 knockdown viability, ATP luminescence, 48 h | Potency, µM (titrated, usually from 46.1 µM), inactives show at the highest dose activity, negative = toxicity, hits mostly cytotoxic | 360,000 compounds, 2% hits | AID 686971, 2013;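 further: potency means the concentration at half of the fitted maximal effect; 0% = DMSO wells and -100% = cell-free medium wells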
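Using the IDH1-knockdown HT-1080 line run in the same batch and compound series as the NT line, viability after 48 h at 37 °C was determined by CellTiter-Glo luminescence and expressed as % activity.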
HT1080-NT tox = qHTS for induction of synthetic lethality in tumor cells producing 2HG: qHTS for the HT-1080-NT fibrosarcoma cell line. Potency, µM (titrated, usually from 46.1 µM), inactives show top-dose activity, negative = less viability, actives largely listed as cytotoxic. HT-1080-NT fibrosarcoma viability, CellTiter-Glo ATP luminescence, 48 h. 360,000 compounds, 1.6% hits;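 further: NT is the 2HG producing partner of a matched IDH1 knockdown line; potency means the concentration at half of the fitted maximal effect; 0% = DMSO-treated cells and -100% = media-only wells without cells; nearly all actives have a fitted effect of over 55% in size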
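HT-1080-NT fibrosarcoma cells (2HG-overproducing), 750 cells/well in RPMI with 5% FBS, dosed after 2 h and incubated 48 h at 37C. CellTiter-Glo luminescence normalized to DMSO and no-cell wells; concentration-response curves fitted and classed.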
IL1B secr inh = qHTS for Inhibitors of Inflammasome Signaling: IL-1-beta AlphaLISA Primary Screen; THP-1 LPS/ATP IL-1B secretion, AlphaLISA, 16 h; hits give low values; activity change, % at 57.5 µM; 360,000 compounds, 4.7% hits; in the data active means activity change below about -50%; inconclusive means mostly about -30% to -49%
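THP-1 cells pretreated 1 hr with compounds (up to 57.5 uM final), then stimulated with LPS (250 ng/mL final) plus ATP (1.25 mM final); secreted IL-1B measured by AlphaLISA after 16 hr, decreased signal indicating inhibition.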
TDP1 cell noCPT = qHTS for Inhibitors of human tyrosyl-DNA phosphodiesterase 1 (TDP1): qHTS in cells in absence of CPT; AID 686978, 2013; 420,000 compounds, 15% hits; DT40 Tdp1-/- hTDP1 cells, no CPT, ATP luminescence, 48 h; Potency, µM (doses to about 46.2 µM), without a hit: top-dose activity change, negative = growth inhibition, most hits filed as inhibitors; further: potency means the concentration at half of the fitted maximal effect; nearly all actives have a fitted effect of over 55% in size
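Seeded 400 DT40-hTDP1 cells/well (vehicle DMSO, no 20 nM CPT); pinned compounds; ≥48 hr at 37 °C; CellTiter-Glo luminescence as viability measure.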
DT40 TDP1 CPT = qHTS for Inhibitors of human tyrosyl-DNA phosphodiesterase 1 (TDP1): qHTS in cells in presence of CPT | chicken DT40 Tdp1-/-;hTDP1 cells + 20 nM CPT, ATP luminescence, 48 h | Potency, µM (highest dose often 46.2 µM), for the others: at the highest dose activity change, negative = growth inhibition, hits mostly inhibitors | 420,000 compounds, 12% hits | AID 686979, 2013; further: potency means the concentration at half of the fitted maximal effect; nearly all actives have a fitted effect of over 55% in size
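Cell growth measured by CellTiter-Glo luminescence after a minimum 48 h, 37 C compound exposure with 20 nM CPT in Tdp1-knockout DT40 cells stably expressing hTDP1, seeded 400/well; qHTS titration format.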
Numbers without * were called inactive; ? = inconclusive; · = no result shown; [ ] = dose if it differs, or a comment. Most compounds without a hit are left out; they make up all but 19% or so of the library. Unless noted, the call rests on the fitted dose curve; in most records, active means well fitted curve in the direction sought with a large enough effect; inconclusive means small, poorly fitted or top-dose-only effect, or another doubt; inactive means no such curve, though single readings can be large; an effect the other way counts as inactive or inconclusive. Unless noted, on the % scale 0 is the no-effect control and ±100 the full control effect.

SMILES | HT1080 IDH1KD tx | HT1080-NT tox | IL1B secr inh | TDP1 cell noCPT | DT40 TDP1 CPT
O=C(CS(=O)(=O)c1cccc2nsnc12)Nc1ccc(F)cc1 | · | · | · | ? | -19.7%
C[C@H](CO)N1C[C@H](C)[C@H](CN(C)C(=O)Nc2ccc(C(F)(F)F)cc2)OCc2cnnn2CCCC1=O | -1.8% | 0.8% | -10.1 | -16.0% | -18.5%
Cc1ccc(C)c(N2CCN(C(=O)c3ccc4c(c3)N(Cc3ccc(F)cc3)C(=O)c3ccccc3S4=O)CC2)c1 (stereo unspecified) | · | · | · | 10.3µM* | 18.4µM*
CC1(C)CC(C(CCN(Cc2ccccc2)C(=O)c2ccco2)c2ccc(F)cc2)CCO1 (stereo unspecified) | ? | ? | -52.2* | ? | ?
COc1cccc(NC(=O)c2cc(-c3ccco3)nc3ccccc23)c1 | -1.5% | 0.0% | -12.0 | ? | -13.7%
Cc1ccc(OCCC(=O)N2CCN(c3ccc(O)cc3)CC2)cc1 | 7.31µM* | ? | 23.5 | 16.4µM* | ?
CCOC(=O)C1(C)C(C(=O)OC)=C(c2ccc(OC)cc2)c2ccccc2N1C(=O)OC (stereo unspecified) | 2.6% | 7.2% | -17.5 | 13µM* | 20.6µM*
Cc1ccc(Oc2ccc(OCC(=O)NC3CCS(=O)(=O)C3)cc2)cc1 (stereo unspecified) | ? | ? | -19.2 | 16.4µM* | 23.1µM*
CC(C)CC(=O)Nc1ccc(Oc2ccc3c(c2)C(=O)NC3=O)cc1 | 10.5% | 15.7% | 19.6 | -6.2% | 0.1%
Cc1ccc(N2CCN(C(=O)c3ccccc3Br)CC2)c(C)c1 | -0.8% | -13.2% | -2.0 | 25.9µM* | ?
COc1ccccc1/C=N/NC(=O)c1ccc(N(C)S(=O)(=O)c2ccccc2)cc1 | -2.1% | -0.5% | 5.4 | -15.2% | -19.1%
COc1cc(CCC(=O)Nc2cccc(S(=O)(=O)N(C)C)c2)cc(OC)c1OC | 7.9% | 6.8% | 8.0 | 25.9µM* | ?
CCN(CC)S(=O)(=O)c1ccc(Cl)c(C(=O)NC2CCN(Cc3ccccc3)CC2)c1 | 1.8% | -0.9% | -8.6 | 13µM* | 16.4µM*
Cc1ccc(NC(=O)c2nc(S(C)(=O)=O)ncc2N(Cc2ccco2)Cc2ccccc2F)c(C)c1 | · | · | · | 9.2µM* | 11.6µM*
CCN(CC)S(=O)(=O)c1ccc(C(=O)N2CCCCC2)cc1 | -2.6% | 5.4% | 24.7 | 0.5% | -0.7%
CCCCN(C(C)=O)c1c(CC)nc2ccc(C(=O)NCCc3ccccn3)cn12 | 18.4% | 17.8% | 0.2 | -16.2% | -7.8%
CCCc1nc2sc3ccccc3c(=O)c2c(=O)n1Cc1ccco1 | -0.6% | -11.3% | 10.2 | ? | ?
COc1ncc2nc(-c3ccc(Cl)cc3)c(=O)n(C[C@H]3CCCO3)c2n1 | · | · | · | -6.1% | 10.3%
CCOC(=O)N1CCN(C(=O)c2ccccc2NC(=O)COc2ccccc2)CC1 | -14.9% | -4.1% | 8.4 | 16.4µM* | ?
Cc1c(Cl)cccc1NC(=S)N1CCCN(Cc2ccc(F)cc2)C1 | ? | -10.2% | -88.1* | ? | ?
CC(C)Cc1nn2c(=O)cc(COC(=O)c3cccc(NC(=O)CCc4ccccc4)c3)nc2s1 | · | · | · | -8.8% | -17.5%
O=C(NCCCN1CCCC1)C1CCN(C(=O)c2cc3sccc3n2Cc2ccc(F)cc2)CC1 | ? | ? | 3.9 | ? | 16.4µM*
CC(=O)Oc1ccc(/C=C/C(=O)CC2OC(Oc3cc(OC(C)=O)c4c(c3)O[C@@H](c3ccc(OC(C)=O)cc3)CC4=O)C(OC(C)=O)C(OC(C)=O)C2OC(C)=O)cc1 (stereo partly specified) | · | · | · | 7.5µM* | 8.41µM*
N#CC(C#N)=C1c2cc(S(N)(=O)=O)ccc2-c2ccc(S(N)(=O)=O)cc21 | -0.5% | -24.1% | -21.6 | 20.6µM* | 16.4µM*
O=C(/C=C/c1ccccc1)N1CCN(CCN2C(=O)c3cccc4cccc(c34)C2=O)CC1 | 5.7% | -3.9% | -24.9 | 7.31µM* | 7.31µM*
SMILES | HT1080 IDH1KD tx | HT1080-NT tox | IL1B secr inh | TDP1 cell noCPT | DT40 TDP1 CPT
CN1C(=O)C2(Nc3ccccc3-c3nc4ccccc4n32)c2ccccc21 (stereo unspecified) | -4.9% | -4.7% | 0.0 | -27.8% | -19.9%
CCCCCCC(=O)N(O)C1CC(=O)N(Cc2ccccc2)C1=O (stereo unspecified) | ? | ? | -87.5* | 13µM* | 13µM*
NC(N)=NCC1COC2(CCCCC2)O1 (stereo unspecified) | · | · | · | -2.0%[21.1 µM] | -3.6%[21.1 µM]
COc1ccc(-c2cc(C(=O)NCC(c3ccco3)N(C)C)c3ccccc3n2)cc1OC (stereo unspecified) | 9.2% | -5.0% | -23.3 | 14.6µM* | 23.1µM*
C=CCN(C(=O)c1csnn1)C(C(=O)NC1CCCC1)c1ccccc1 (stereo unspecified) | 1.4% | -0.2% | -0.2 | -7.2% | -7.6%
CCNC(=S)N=Nc1c(O)[nH]c2ccc(C(C)C)cc12 | -21.2% | 2.0% | -14.8 | 5.17µM* | 5.17µM*
Cn1ccn(CCCCCCn2ccn(C)c2=S)c1=S | -0.2% | -4.2% | 30.1 | ? | -8.9%
CCCCNC(=O)c1ccccc1SCc1c(C)noc1C | 3.8% | 3.8% | 17.4 | -18.6% | ?
CCCC(CCC)C(=O)Nc1cccc(-c2nc3cccnc3s2)c1 | · | · | · | -1.6% | -7.6%
COc1ccc(NC(=O)CN2C(=O)C(=O)c3ccccc32)c(OC)c1 | · | · | · | 6.51µM* | 4.11µM*
COc1ncnc2c1ncn2CCCNCc1ccccc1 | 6.6% | -23.7% | 2.7 | -1.0% | 0.4%
O=C(N/N=C\c1ccc(-c2ccc([N+](=O)[O-])cc2)o1)C1COc2ccccc2O1 (stereo unspecified) | -15.4% | -4.2% | -21.7 | 23.1µM* | ?
CCOc1cc(N2CCOCC2)c(OCC)cc1NC(=O)c1cc(C)cc(C)c1 | 8.9% | 2.4% | -7.4 | 11.6µM* | 13µM*
O=C(O)c1ccc2[nH]c3c(c2c1)CCCC3 | -7.1% | 3.4% | -4.2 | ? | -14.1%
COc1cnc(-c2ccccn2)nc1Oc1ccc(Cl)cc1 | -12.3% | -5.0% | -24.9 | 1.46µM* | 1.64µM*
O=[N+]([O-])c1ccc2c(OCc3nnc(-c4ccccc4Br)o3)ncnc2c1 | ? | ? | 38.2 | 13µM* | ?
CCCCN(CC)CCNC(=O)c1ccc2c(Cl)c3c(nc2c1)CCC3 | 23.1µM* | 20.6µM* | ? | 16.4µM* | ?
Cc1ccccc1-c1nc(CN2CCCC2c2ccc(F)cc2)c(C)o1 (stereo unspecified) | 1.9% | -5.9% | 19.4 | 16.4µM* | 20.6µM*
CS(=O)(=O)c1ccc2nc(NC(=O)c3ccc(NS(=O)(=O)c4ccc(F)c(F)c4)cc3)sc2c1 | -0.3% | 0.0% | 80.1 | -29.8% | -14.7%
CCOc1cc(N2CCOCC2)c(OCC)cc1NC(=O)c1ccccc1 | 9.0% | 15.8% | -18.0 | 16.4µM* | 20.6µM*
